# DT40 TDP1 no CPT – qHTS for Inhibitors of human tyrosyl-DNA phosphodiesterase 1 (TDP1): qHTS in cells in absence of CPT. hit rate 15% among 420,000. Potency, µM (doses to about 46.2 µM), for the others: at the top dose activity change, negative = growth inhibition, actives largely listed as inhibitors. DT40 Tdp1-/- hTDP1 cells, no CPT, ATP luminescence, 48 h; further: potency means the concentration at half of the fitted maximal effect; nearly all actives have a fitted effect of over 55% in size
#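 Readout: luminescence from CellTiter-Glo after 30 min in the dark at RT. Cells: DT40 Tdp1-/- with stable hTDP1, 400/well. Exposure: compounds alone, ≥48 hr, 37 °C.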
# HT1080-NT tox – qHTS for induction of synthetic lethality in tumor cells producing 2HG: qHTS for the HT-1080-NT fibrosarcoma cell line; HT-1080-NT fibrosarcoma viability, CellTiter-Glo ATP luminescence, 48 h; Potency, µM (doses to about 46.1 µM), for the others: at the top dose activity, negative = less viability, most hits filed as cytotoxic; hit rate 1.6% among 360,000;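 further: NT is the 2HG producing partner of a matched IDH1 knockdown line; potency means the concentration at half of the fitted maximal effect; 0% = DMSO-treated cells and -100% = media-only wells without cells; nearly all actives have a fitted effect of over 55% in size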
#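 A 48-hour cytotoxicity screen used HT-1080-NT cells plated 2 hours before compound delivery. ATP-based CellTiter-Glo luminescence measured viability, normalized to DMSO and no-cell controls.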
# HT1080 IDH1KD tx – qHTS for induction of synthetic lethality in tumor cells producing 2HG: qHTS for the HT-1080-IDH1KD cell line; hit rate 2% among 360,000; Potency, µM (doses to about 46.1 µM), without a hit: at the top dose activity, negative = toxicity, usual class: cytotoxic; HT-1080 IDH1 knockdown viability, ATP luminescence, 48 h;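 further: potency means the concentration at half of the fitted maximal effect; 0% = DMSO wells and -100% = cell-free medium wells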
#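 After a 2 h attachment period, IDH1KD HT-1080 cells took pin-transferred compound for 48 h at 37 °C; ATP-based luminescence after 10 min room-temperature reagent incubation reported viability.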
# TDP1 cell CPT – qHTS for Inhibitors of human tyrosyl-DNA phosphodiesterase 1 (TDP1): qHTS in cells in presence of CPT | hit rate 12% among 420,000 | chicken DT40 Tdp1-/-;hTDP1 cells + 20 nM CPT, ATP luminescence, 48 h | Potency, µM (doses to about 46.2 µM), without a hit: top-dose activity change, negative = growth inhibition, usual class: inhibitors; further: potency means the concentration at half of the fitted maximal effect; nearly all actives have a fitted effect of over 55% in size
#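 Chicken DT40 Tdp1-/- cells stably complemented with human TDP1 were seeded at 400 cells/well in medium containing 20 nM camptothecin, exposed to pin-transferred compounds, and grown at 37 °C for at least 48 hr. Viability was read as ATP luminescence.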
# IL-1B inflam inh – qHTS for Inhibitors of Inflammasome Signaling: IL-1-beta AlphaLISA Primary Screen; AID 743279, 2014; THP-1 LPS/ATP IL-1B secretion, AlphaLISA, 16 h; hits give low values; activity change, % at 57.5 µM; hit rate 4.7% among 360,000; in the data active means activity change below about -50%; inconclusive means mostly about -30% to -49%
#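 Secreted IL-1B measured by AlphaLISA bead assay after 16 h compound exposure of THP-1 cells; compounds (final up to 57.5 uM) added 1 h before LPS (250 ng/mL) and ATP (1.25 mM) stimulation; lower signal means less secretion.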
# Numbers without * were called inactive; ? = inconclusive; nt = no result shown. A selection: hits, their analogues and other compounds. The true share with any hit is near 19%. Unless noted, the call rests on the fitted dose curve; in most records, active means well fitted curve in the direction sought with a large enough effect; inconclusive means small, poorly fitted or top-dose-only effect, or another doubt; inactive means no such curve, though single readings can be large; an effect the other way counts as inactive or inconclusive. Unless noted, on the % scale 0 is the no-effect control and ±100 the full control effect.
SMILES,DT40 TDP1 no CPT,HT1080-NT tox,HT1080 IDH1KD tx,TDP1 cell CPT,IL-1B inflam inh
CC(=O)c1ccc(NS(=O)(=O)c2ccc(-c3cnc(C4CC4)o3)cc2)cc1,?,-14%,-12%,-29%,59
Cc1ccc(C(=O)N2C(CC(=O)Nc3ccc(Cl)cc3)C(=O)NC3CCCCC32)cc1 (stereo not drawn),?,5.8µM*,5.2µM*,16µM*,-26
O=C(CCCSc1nc2ccccc2[nH]1)N1CCN(c2ccc([N+](=O)[O-])cc2)CC1,8.2µM*,7%,3%,10µM*,-24
CCOc1ccc(NC(=S)Nc2ccc(OC)cc2)cc1,-26%,8%,17%,-6%,-27
O=C(CSC1=NS(=O)(=O)c2cc(Cl)ccc2N1)c1ccc(Cl)cc1,-2%,7%,2%,-4%,49
c1ccc(Cn2cc(-c3ccccc3)cn2)cc1,-19%,0%,0%,-21%,-12
CCCCn1c(N)c(N(CC(C)C)C(=O)c2ccc(S(=O)(=O)N3CCC(C)CC3)cc2)c(=O)[nH]c1=O,-1%,3%,1%,-10%,-15
Cc1cc(C)cc(NS(=O)(=O)c2ccc(-c3cc(C)no3)cc2)c1,1.2µM*,nt,nt,1.3µM*,nt
CCN1CCN(c2cc(N3CCc4ccccc4C3)c(F)cc2[N+](=O)[O-])CC1,10µM*,-9%,-11%,16µM*,-104*
O=C(O)/C=C/C(=O)Nc1ccccc1-c1ccccc1NC(=O)/C=C/C(=O)O,-13%,21%,19%,0%,-1
CCc1ccc(NC(=O)CSC2=Nc3ccccc3C3=NC(CC(=O)NC4CCCCC4)C(=O)N23)cc1 (stereo not drawn),9.2µM*,nt,nt,12µM*,nt
O=S(=O)(NCCc1ccccc1)c1ccc(Br)cc1,?,6%,1%,-3%,0
O=C(Cn1nc(C(=O)O)c2ccccc2c1=O)Nc1cccc(S(=O)(=O)N2CCCC2)c1,10%,0%,3%,14%,1
Cc1ccc(N2C(=O)CS(=O)(=O)C23C(=O)N(Cc2ccccc2F)c2ccccc23)cc1Cl (stereo not drawn),?,nt,nt,15µM*,nt
Cc1nc2c3ccccc3nc(NNC(=O)CCC(=O)NCCN3CCN(c4ccccc4)CC3)n2n1,-8%,-5%,-7%,-3%,-14
O=C(NCc1ccco1)C1CCN(c2ccc(S(=O)(=O)N3CCOCC3)cc2[N+](=O)[O-])CC1,23µM*,-2%,-17%,?,-9
Cc1ccc(C(=O)Nc2cc([N+](=O)[O-])ccc2F)s1,-3%,9%,5%,-3%,5
O=C1NC[C@H](Cc2ccccc2)N(C[C@@H]2CCCN2C[C@H](Cc2ccccc2)N2C[C@H](Cc3ccc(O)cc3)N(CCc3ccccc3)C(=O)C2=O)C1=O,?,?,?,?,-60*
CNC(=O)C1CCN(S(=O)(=O)c2c(C)noc2/C=C/c2ccccc2F)CC1,-14%,1%,0%,-20%,-17
O=[N+]([O-])c1ccc(S(=O)(=O)Nc2ccc(-c3ccccc3)cc2)cc1,13µM*,-24%,-3%,?,-3
Cc1noc(C)c1S(=O)(=O)Nc1ccc2c(c1)C(=O)N([C@@H](C)CO)C[C@@H](C)[C@@H](CN(C)CC1CCCCC1)OCCCC[C@@H](C)O2,15µM*,-21%,-29%,23µM*,?
COc1ccc(C(=O)Nc2cc(C)nn2-c2cccc(F)c2)cc1OC,-29%,-8%,0%,-17%,-20
CCN(Cc1ccccc1)c1ccc(/C=N/NS(=O)(=O)c2ccc(C)c([N+](=O)[O-])c2)cc1,23µM*,-11%,-17%,?,0
CCOc1ccc(CCNC(=O)c2ccc(CS(=O)Cc3ccc(Cl)cc3)o2)cc1OCC (stereo not drawn),15µM*,-8%,-2%,?,12
COc1ccc(NC(=O)CN(c2ccccc2OC)S(C)(=O)=O)c(OC)c1,-13%,nt,nt,-1%,nt
SMILES,DT40 TDP1 no CPT,HT1080-NT tox,HT1080 IDH1KD tx,TDP1 cell CPT,IL-1B inflam inh
CCCCn1c(N)c(N(CC(C)C)C(=O)C2CCCO2)c(=O)[nH]c1=O (stereo not drawn),3%,13%,6%,8%,14
COCCN(C(=O)COC(=O)C1CC1C)c1c(N)n(Cc2ccccc2)c(=O)[nH]c1=O (stereo not drawn),-26%,-2%,-3%,-10%,7
CCOC(=O)C1(Cc2cccc(OC)c2)CCN(C/C=C/c2ccc(OC)cc2)CC1,5.2µM*,13µM*,?,5.8µM*,-171*
CSc1ccc(Cl)c(C(=O)NCCOc2cc(C(C)C)ccc2C)c1,26µM*,?,?,29µM*,?
O=C(N/N=C\c1ccc([N+](=O)[O-])s1)c1cncc(Br)c1,3.3µM*,?,6.5µM*,5.2µM*,-58*
COc1ccc(CNC(=O)C2CCN(S(=O)(=O)c3ccc4c(ccn4C)c3)CC2)cc1,?,nt,nt,-5%,nt
O=C(c1cc(-c2ccc(F)cc2)on1)N1CCCC1,-22%,10%,6%,-3%,17
Cc1cc(C(=O)N(C2CCCCC2)C2CCCCC2)no1,8.2µM*,0%,-21%,13µM*,-13
COc1ccc(-n2cnc3c(sc4nccc(N(C)C)c43)c2=O)cc1,?,-4%,0%,-27%,0
CCc1ccc(C(C)NC(=O)c2cc(C)oc2C)cc1 (stereo not drawn),23µM*,-1%,8%,21µM*,-2
CC1CN(CC(=O)Nc2cc(S(=O)(=O)N3CCCC3)ccc2Cl)CC(C)O1 (stereo not drawn),?,6%,9%,-22%,11
CC1(C)OC(=O)C2=C(C[C@@H](C3CCCCC3)O[C@H]2c2ccc(F)cc2)O1,?,-24%,-24%,-19%,-26
NS(=O)(=O)c1ccc(CCNC(=O)CN2CCN(Cc3cccc(C(F)(F)F)c3)CC2)cc1,23µM*,-5%,-15%,23µM*,17
O=C(NCc1ccccn1)c1cc(-c2ccc(-c3ccccc3)cc2)nc2ccccc12,8.2µM*,?,?,16µM*,-1
CCOC(=O)NC(=O)/C(C#N)=C(/C)N(C)C,19%,6%,20%,-1%,1
CCC(=O)N1CCN(c2ccc(NC(=O)COc3ccc(C)cc3C)cc2)CC1,18µM*,-4%,?,?,22
COc1ccc(N(CC(=O)Nc2cccc(C(C)=O)c2)S(=O)(=O)c2ccccc2)c(OC)c1,6.5µM*,nt,nt,7.3µM*,nt
COc1cc(SC)ccc1C(=O)Nc1ccc2c(c1)OCO2,8%,-30%,?,-2%,-63*
O=C(NCCCN1CCOCC1)c1sc2cc([N+](=O)[O-])ccc2c1Cl,?,-12%,-10%,-29%,16
COc1cccc(N2CCN(C(=O)c3c(C)oc4ncnc(N5CCCCC5)c34)CC2)c1,18µM*,nt,nt,?,nt

# High-throughput results deposited in PubChem BioAssay by National Center for Advancing Translational Sciences (NCATS).
